MITF act = increases MITF-driven TRPM1 promoter luciferase signal; actives 0.75% (n = 300,000); AID 588334; activation, % at 12.5 µM; SK-MEL-5 TRPM1-promoter luciferase, 24 h; % of positive control, neutral wells = 0;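 active = mean activation of at least 80% with every replicate also reaching 80%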;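 note: 0% = neutral control wells and 100% = parthenolide positive control wells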
GSIS activator = primary screen for activators of insulin secretion dependent on glucose, INS-1E cells, GLuc reporter luminescence; activation, % at 16.6 µM; actives 0.61% (n = 370,000); INS-1E GLuc reporter insulin secretion, 2-3 h;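 active = lowest replicate activation of at least 40%, so every replicate reaches that level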;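 note: 0% = median of neutral control wells and 100% = median of IBMX positive control wells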
Wnt act = Wnt/beta-catenin pathway activation. Wnt/beta-catenin reporter cell assay, activator, plate reader. activation, % at 9.35 µM. actives 1.2% (n = 300,000); in the data active = activation above about 30%, passing the limit was not always enough;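 note: 0% = neutral control wells and 100% = positive control wells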
NSD2 HMT inh = blocks human histone methyltransferase NSD2 | O96028 | NSD2 peptide methylation, AlphaScreen, 120 min | inhibition, % at 12.5 µM | actives 0.54% (n = 310,000) | AID 743445
Dyrk1A ADPGlo = inhibitors of rat Dyrk1A kinase; actives 0.43% (n = 310,000); Q63470; inhibition, % at 12.5 µM; ADP-Glo luminescence, NFATc1 peptide;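 note: plate controls were vehicle with enzyme for no effect and no enzyme for full effect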
miR-122 sensor = inhibitors of miR-122 in Huh7 cells; Huh7 miR-122 Renilla luciferase sensor, 48 h; neutral wells = 0, positive control = 100; activation (reporter increase), % at 12.5 µM; actives 0.3% (n = 340,000); AID 602342;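 active = mean replicate activation score at least 90 and every replicate individually at or above 90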;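 note: higher luciferase means less miR-122 activity so hits act as miR-122 inhibitors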
* hit, by the source's call; [ ] = dose if it differs, or a comment. Rows were chosen to be rich in hits. Some 2.4% of all compounds tested hit in one or more screens of this group. Cut-off read from the data, not from the text of the source, unless noted: active = inhibition above about 50%; inactive = the rest.

Screening Cc1cc(Cl)c(S(=O)(=O)Nc2ccc3c(c2)OCO3)cc1OCC(=O)NC1CCCCC1 returned NSD2 HMT inh 2, Dyrk1A ADPGlo 8 and miR-122 sensor 94*.
Screening CCC(=O)N(C)C[C@@H]1Oc2cc(C#CC3CC3)ccc2S(=O)(=O)N([C@H](C)CO)C[C@@H]1C returned GSIS activator -2 and miR-122 sensor 0[16.7 µM].
`O=C(Nc1ccc2c(c1)CCC2)Nc1ccccc1Cl` gave MITF act 68, GSIS activator 0, Wnt act 51*, NSD2 HMT inh -2, Dyrk1A ADPGlo -5 and miR-122 sensor 1.
Cc1c(-c2ccccc2)nc2ccccc2c1C(=O)O was read as MITF act -13, GSIS activator -9, Wnt act 1, NSD2 HMT inh -11 and Dyrk1A ADPGlo 3.
Screening CN(C)c1ccc(N=Nc2cccc(F)c2)cc1 returned MITF act 49, GSIS activator 5, Wnt act 52*, NSD2 HMT inh 8, Dyrk1A ADPGlo 6 and miR-122 sensor -4.
CC(C)NC(=O)N1[C@H](CO)[C@H]2c3ccccc3N(C(=O)Nc3ccc(Cl)cc3)C[C@H]21 was read as GSIS activator -5 and miR-122 sensor 28[16.7 µM].
Screening C[C@@H]1CN([C@@H](C)CO)C(=O)c2cc(NC(=O)Nc3cccc4ccccc34)ccc2O[C@@H](C)CCCCO[C@@H]1CN(C)S(=O)(=O)c1ccc(F)cc1 returned GSIS activator 24 and miR-122 sensor -7[16.7 µM].
`CC(C)NC(=O)COc1ccc(S(=O)(=O)N(C)Cc2ccccc2)cc1` gave MITF act -4, GSIS activator 5, Wnt act 44*, Dyrk1A ADPGlo 2 and miR-122 sensor -4.
Cc1cc(/C=C2\SC(=S)NC2=O)c(C)n1-c1cccc(O)c1 was read as MITF act 69, GSIS activator 3, Wnt act 36*, NSD2 HMT inh 43 and Dyrk1A ADPGlo -1.
For COc1ccc2c(c1)OC[C@H]1[C@H]2N2C(=O)c3ccccc3NC(=O)[C@@]2(C)[C@H]1c1ccccc1 the results were MITF act 1, GSIS activator -21 and Wnt act -5.
Screening CC(C)NC(=O)N(C)C[C@@H]1Oc2ccc(NC(=O)Cc3cn(C)c4ccccc34)cc2CC(=O)N([C@H](C)CO)C[C@H]1C returned GSIS activator 8 and miR-122 sensor -5[16.7 µM].
Clc1ccc(-c2nc(Cc3ccccc3)no2)cc1 was read as MITF act 106*, GSIS activator 1, NSD2 HMT inh 0 and Dyrk1A ADPGlo 4.
Screening COc1ccc(Cc2nc3ccc(C(=O)N4CCOCC4)cc3o2)cc1 returned MITF act 95*, GSIS activator 13, Wnt act 20, NSD2 HMT inh -1, Dyrk1A ADPGlo 2 and miR-122 sensor 1.
Screening O=C(CSc1nc2ccccc2o1)N/N=C/c1ccccc1 returned MITF act 56, GSIS activator 0, NSD2 HMT inh -2, Dyrk1A ADPGlo -7 and miR-122 sensor 0.
Cc1noc(C)c1NC(=O)Nc1cccc2c1O[C@H](CN(C)Cc1ccccc1)[C@@H](C)CN([C@@H](C)CO)C2=O was read as GSIS activator -1 and miR-122 sensor 5[16.7 µM].
For C[C@@H](NC(=O)C[C@H]1C[C@@H]2c3cc(NC(=O)CC4CC4)ccc3O[C@@H]2[C@H](CO)O1)c1ccccc1 the results were GSIS activator -1 and miR-122 sensor 8[16.7 µM].
For O=C(Nc1ccc(F)cc1)N1[C@@H](CO)[C@@H]2c3ccccc3NC[C@@H]21 the results were GSIS activator -11 and miR-122 sensor -29[16.7 µM].
For c1ccc2c(N3CCCCC3)nc(N3CCCC3)nc2c1 the results were GSIS activator 52*, Wnt act -5, NSD2 HMT inh -24, Dyrk1A ADPGlo -5 and miR-122 sensor 0.
COc1ccc(C2=Nc3ccccc3N(C(=O)c3ccc4ncccc4c3)C2C(=O)NC2CCCC2)cc1 (centres undefined) was read as GSIS activator -6 and Wnt act inconclusive.
Screening COc1cc(C2C3=C(COC3=O)OC(C)(C)Oc3cc4c(cc32)OCO4)cc(OC)c1OC (centres undefined) returned MITF act -54, GSIS activator -8, Wnt act -23, NSD2 HMT inh -2, Dyrk1A ADPGlo -2 and miR-122 sensor 114*.
CC(C)NC(=O)C1CCN(C(=O)c2ccc(-c3ccccc3)cc2)CC1 was read as MITF act 9, GSIS activator 9, NSD2 HMT inh -1, Dyrk1A ADPGlo 4 and miR-122 sensor -3.
For CCOC(=O)C1(Cc2ccccc2)CCCN(C(=O)COc2ccccc2OC)C1 (centres undefined) the results were GSIS activator -18, Wnt act 39* and NSD2 HMT inh 0.
O=C(c1ccc(-c2ccccc2Cl)o1)N1CCCCCCC1 was read as MITF act inconclusive, GSIS activator -36, Wnt act 40*, NSD2 HMT inh -1 and miR-122 sensor 11.
Screening COc1ccc(Oc2c(OC)cc(NCc3ccc(CN)cc3)c3ncccc23)cc1 returned GSIS activator -19, Wnt act -8, NSD2 HMT inh 76* and miR-122 sensor 0.
c1ccc2c(NCC3CCCO3)nc(N3CCCCC3)nc2c1 (centres undefined) was read as MITF act -4, GSIS activator 45*, Wnt act 3, Dyrk1A ADPGlo 2 and miR-122 sensor -6.
`COc1ccc(NC(=O)Nc2ccc3c(c2)C(=O)N([C@H](C)CO)C[C@@H](C)[C@H](CN(C)C)O3)cc1` gave GSIS activator 0 and miR-122 sensor 9[16.7 µM].
For CCOc1ccc(NC(=O)c2ccc(F)cc2F)cc1 the results were MITF act 93*, GSIS activator -13, Wnt act 41*, Dyrk1A ADPGlo 5 and miR-122 sensor -5.
For CCCCc1c(-c2ccccc2OC)ncn1Cc1ccc(-c2ccccc2)cc1 the results were GSIS activator -25 and Wnt act -5.
For N#C[C@@H]1[C@@H](c2ccc(C3=CCCC3)cc2)[C@H](CO)N1c1nc(-c2ccccc2)cs1 the results were GSIS activator -2.
Screening COc1ccc(C(=O)OCc2cc(=O)n3c(C)csc3n2)cc1F returned MITF act 106*, GSIS activator 2, Wnt act 19, NSD2 HMT inh -2 and miR-122 sensor -11.
Screening O=C(O)c1c2c(nc3ccccc13)/C(=C/c1ccc(OC(F)F)cc1)CCC2 returned MITF act 27, GSIS activator 7, Wnt act 9, NSD2 HMT inh -2 and Dyrk1A ADPGlo -5.
`C[C@@H]1CN([C@@H](C)CO)C(=O)c2cc(NC(=O)NC3CCCCC3)ccc2O[C@H]1CN(C)S(=O)(=O)c1ccc(Cl)cc1` gave GSIS activator 4 and miR-122 sensor -9[16.7 µM].
`COc1cccc(-c2nc(NCc3ccco3)c3ccccc3n2)c1O` gave MITF act -2, GSIS activator 76*, NSD2 HMT inh -2, Dyrk1A ADPGlo -5 and miR-122 sensor -6.

Bioassay records deposited in PubChem BioAssay by Broad Institute.
